High-throughput results (PubChem)
Most compounds without a hit are left out; they make up all but 21% or so of the library.
Pf growth 48h – inhibits P. falciparum growth in the first generation, 48 h; P. falciparum luciferase growth in erythrocytes, 48 h; Potency, µM (top dose mostly 28.7 µM), most hits filed as inhibitors; actives 5.9% (n = 310,000); AID 504832
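Firefly luciferase activity from engineered P. falciparum reports growth; inhibitors lower the luminescent signal. Cultures contained 2% hematocrit erythrocytes at 0.1% final parasitemia.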
Pf growth 96h – P. falciparum growth inhibition at 96 hours | P. falciparum luciferase reporter growth, 96 h | Potency, µM (series often up to 28.7 µM), most hits filed as inhibitors | actives 6.9% (n = 320,000) | AID 504834
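96 h incubation, 37 C, 5% CO2, of luciferase-reporter P. falciparum-infected RBCs (2% hematocrit, 0.05% parasitemia final) with test compounds; endpoint luminescence.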
Shiga inhibitor – blocks Shiga toxin action in Vero cells | inhibition, % at 38.7 µM | Vero cells, Shiga toxin protein synthesis inhibition reporter | actives 9.2% (n = 290,000); in the data active = inhibition mostly above about 28%, no sharp cut-off; inactive = mostly below about 43%
CHX counter – affects cycloheximide protein synthesis inhibition readout, counter-screen | cell reporter, cycloheximide protein synthesis inhibition counterscreen | max response, % | actives 12% (n = 300,000); in the data active = max response mostly above about 13%, no sharp cut-off; inactive = mostly below about 14%; also: read at 38.3 µM for the half of the compounds with a filed dose
Numbers stand for hits; 0 = inactive; ? = inconclusive; - = no result shown; + = active, no number; [ ] = dose if it differs, or a comment. Unless noted, calls follow the shape of the dose curve; as a rule, active = well fitted inhibition curve with a large enough effect; inconclusive = small, poorly fitted or top-dose-only effect, or another doubt; inactive = no such curve, though single readings can be large or run the other way.

SMILES	Pf growth 48h	Pf growth 96h	Shiga inhibitor	CHX counter
O=C(N/N=C/c1ccc(OC(=O)c2cccs2)cc1)c1ccccn1	0	0	53	45
COC(=O)c1cccc(NC(=O)CCNC(=O)c2ccc([N+](=O)[O-])cc2)c1	0	0	0	0
Cc1ccc(S(=O)(=O)c2nc(-c3ccccc3F)oc2N2CC(C)OC(C)C2)cc1 (stereo unspecified)	0	?	0	0
Cc1nn(-c2ccccc2)c2sc(C(=O)N3CCOCC3)cc12	0	0	44	43
COC(=O)c1ccccc1OCCOCCOc1cccc2cccnc12	0	0	0	0
COc1ccc(COc2cc(-c3cccc(OC)c3)nc3ccc(NC(C)=O)cc23)cc1	0	0	0	0
Cc1ccc2[nH]c3c(N4CCc5ccccc5C4)ncnc3c2c1	?	?	0	0
Cc1ccnc(NC(=O)CS(=O)(=O)c2ccccc2)c1	0	0	89	0
COC(=O)c1cnn(-c2ccccc2)c1N	0	0	0	0
NC(=O)C1CCN(C2=C(NS(=O)(=O)c3ccc(Br)cc3)C(=O)c3ccccc3C2=O)CC1	?	?	0	0
Cc1ccnc2c(N3C(=O)C4C5c6ccccc6C(c6ccccc65)C4C3=O)cccc12 (stereo unspecified)	?	5.22µM	0	0
Cc1cc(C)c(NC(=O)CSc2nc3ccc(NC(=O)CSc4nnnn4-c4ccccc4)cc3s2)c(C)c1	0	0	0	0
COc1cc(CNCc2ccccn2)ccc1OCc1ccccc1Cl	?	?	0	13
Fc1cccc(COc2ccccc2CNc2ccccc2)c1	0	0	0	0
COc1cc(OC)c(C(=O)Nc2ccc(C(=O)c3ccccc3)cc2)cc1OC	0	?	0	0
O=C(CSc1nc2ccccc2[nH]1)NCC1CCCO1 (stereo unspecified)	0	0	0	0
Cn1nccc1C(=O)OCC(=O)Nc1ccccc1Cl	0	?	0	0
O=[N+]([O-])c1cccnc1N1CCN(c2ccc(F)cc2)CC1	0	0	0	0
O=c1/c(=C\c2cccc(O)c2)sc2nc(-c3ccccc3)c(-c3ccccc3)n12	0	0	0	0
Cc1nc(=O)c(-c2ccccc2)c(C)n1-c1cccc(C(=O)O)c1	0	0	0	0
COc1ccc(C(=O)NC(=S)Nc2ccc(CN3CCOCC3)cc2)cc1Br	?	?	0	0
O=C(O)C1Cc2ccccc2CN1C(=O)CSc1nnc2ccccn12 (stereo unspecified)	0	0	0	0
C/C(=N\OCC(=O)NC12CC3CC(CC(C3)C1)C2)c1cc2ccccc2o1	0	?	0	18
O=C(/C=C/c1ccc(F)cc1)NCCCn1ccnc1	0	0	0	0
COc1ccc(NC(=O)CN2C(=O)NC(C)(C3CC3)C2=O)c(OC)c1 (stereo unspecified)	0	0	-	-
SMILES	Pf growth 48h	Pf growth 96h	Shiga inhibitor	CHX counter
Cc1ccc(C(=O)NCC(=O)N2CCCCCCC2)cc1	?	0	-	-
CC(=O)NS(=O)(=O)c1ccc(NS(=O)(=O)c2ccccc2[N+](=O)[O-])cc1	0	0	0	0
CCCNC(=S)Nc1c(C)n(C)n(-c2ccccc2)c1=O	0	0	0	0
CCOC(=O)/C(C#N)=C/N=c1ccc(C)cn1C	0	0	68	51
C[C@H](NC(=O)Nc1ccccc1F)C(=O)O	0	?	0	0
C/C(=N\O)c1ccc2c3ccccc3n(C)c2c1	0	0	105	46
CC(=O)Nc1ccc(SCC(c2ccccc2)N2CCN(CC(C)C)CCC2=O)cc1 (stereo unspecified)	-	-	0	0
Cc1ccnc(SCC(=O)N2CCN(C(c3ccccc3)c3ccccc3)CC2)n1	-	15µM	0	0
O=C(O)c1ccc(S(=O)(=O)N(Cc2ccc(F)cc2)C2CCCCC2)cc1	0	12µM	0	0
O=C(Nc1ccc2snnc2c1)N1CCCCC1	0	0	0	19.4
COc1ccc(C(F)(F)F)cc1NC(=O)c1nc2nc(C)cc(C(F)F)n2n1	3.7µM	?	0	0
COc1ccccc1COCC(O)CN1CCN(S(=O)(=O)c2cccc(F)c2)CC1 (stereo unspecified)	0	0	-	-
CC1C(=O)N2CCCc3cc(S(=O)(=O)N4CCN(c5ccc(F)cc5)CC4)cc1c32 (stereo unspecified)	0	0	0	0
C/C(=N/NC(=O)c1ccco1)c1ccc(NC(=O)c2ccc(F)cc2)cc1	0	0	58	90
O=C1CCN(CCc2ccccc2)CCN1[C@H](CSc1ccccc1)Cc1ccccc1	?	?	0	0
CCN(CC)C(=O)COc1ccc(-c2ccccc2)cc1	-	0	0	30.7
Cn1nc(CSc2ccccc2)c(C=O)c1Cl	0	0	0	41
O=C1CCC(C(=O)N(Cc2cccs2)C2(C(=O)NC3CCCCC3)CCCCC2)N1 (stereo unspecified)	0	0	0	0
O=C(CCCN1C(=O)/C(=C/c2cccs2)SC1=S)NNC(=O)c1cccnc1	?	15µM	0	0
CC1CC1C(=O)OCC(=O)NC(=O)c1ccccc1 (stereo unspecified)	0	0	-	-
COc1ccc(CN=C(C)c2c(C(F)(F)F)[nH]n(-c3nc4ccccc4s3)c2=O)cc1	0	-	122	42
COc1cc(NC(=O)C2CCN(S(=O)(=O)c3ccc4[nH]c(=O)oc4c3)CC2)cc(OC)c1	0	?	0	0
CCC1CCCCN1S(=O)(=O)c1ccc(C(=O)Nc2nnc(C3CC3)o2)cc1 (stereo unspecified)	13.1µM	?	0	0
Cc1cc(C)n2nc(SCCOc3ccccc3F)nc2n1	0	0	114	26
C=CCNC(=O)COc1ccc(Br)cc1Cl	0	0	0	33
SMILES	Pf growth 48h	Pf growth 96h	Shiga inhibitor	CHX counter
CCCCn1c(-c2ccccc2C)nc2cc3[nH]c(=O)c(C(C)C)nc3cc21	?	?	0	0
O=C(O)/C=C/c1ccccc1[N+](=O)[O-]	?	0	0	0
COc1ccccc1CCNC(=O)CSc1ccc(-c2cccs2)nn1	?	0	0	0
O=[N+]([O-])c1ccc(N=Cc2sc3ccccc3c2O)cc1	0	0	108	43
COc1cnn(-c2ccc(C)cc2)c(=O)c1Br	0	0	0	39
N#Cc1cc(S(=O)(=O)c2ccccc2)c(N)[nH]c1=O	3.7µM	?	0	0
N=c1c(C(=O)NCCN2CCOCC2)cc2c(=O)n3ccccc3nc2n1CCc1ccccc1	3.3µM	3.3µM	0	0
CC(=O)c1cccc(NC(=O)Nc2ccccc2)c1	0	0	62	26
CCOC(=O)N1CCC(NC(=O)c2ccc3c(Cl)c4c(nc3c2)CCCC4)CC1	0	0	0	0
